Assay [1] is described as follows: Nuclear factor erythroid 2-related factor 2/antioxidant responsive element (Nrf2/ARE) small molecule agonists: qHTS cell viability counter screen in human keratinocytes (AID 1919968; active = well fitted curve in the direction sought with a large enough effect in the repeat runs; an effect the other way counts as inactive or inconclusive; note: nearly all actives have a fitted effect of over 55% in size). The essentials:
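Fluorescence read-out from CellTiter-Fluor after 1 h at 37 C. Wells held HaCaT-derived ARE-luciferase reporter cells (1,500/well) treated 23 h with DMSO-dissolved compounds. Run in the same wells as the luciferase agonist read.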
A general note: Quantitative high-throughput screening tests each substance at several concentrations.

Assay [2] is described as follows: Nuclear factor erythroid 2-related factor 2/antioxidant responsive element (Nrf2/ARE) small molecule agonists: luciferase reporter gene qHTS assay in human keratinocytes (AID 1919969). Note: nearly all actives have a fitted effect of over 35% in size.
The target in assay [3] is Gonadotropin-releasing hormone receptor (Homo sapiens) (UniProt P30968). Nature of the assay: Human gonadotropin-releasing hormone receptor (GnRHR) small molecule agonists, calcium flux assay in GnRHR-HEK293 cells (AID 1920063). Note: nearly all actives have a fitted effect of over 35% in size. The essentials:
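Calcium-dye fluorescence, Ex/Em=480/540, recorded every 1 sec over 3 min after compound addition to GnRHR-HEK293 cells. Cells had been seeded 18 hours earlier and dye-loaded for 1 hour at 37 C. Fifteen concentrations, triplicates.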
A general note: Calcium flux is commonly read through the fluorescence of an indicator in the cells.

The target in assay [4] is KiSS-1 receptor (Homo sapiens) (UniProt Q969F8). Nature of the assay: Human kisspeptin (KISS1R) small molecule agonists, calcium flux assay in KISS1R-HEK293 cells (AID 1920064; active = well fitted curve in the direction sought with a large enough effect in the repeat runs; an effect the other way counts as inactive or inconclusive). The essentials:
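Calcium flux read-out: kinetic fluorescence at Ex/Em=480/540, 1 s intervals over 3 min, after pin-tool compound addition to dye-loaded KISS1R-HEK293 cells. Fifteen concentrations, triplicates.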

The nature of assay [5]: G protein-coupled receptor (GPCR) small molecule agonists, calcium flux assay: HEK293 wild type cell line counter screen (AID 1920065). A digest of the protocol: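 Agonist mode; 18 h seeding at 37 C, 1 h dye load at 37 C; compounds pinned from DMSO, ATP as positive control; kinetic fluorescence 480/540 nm, 3 min, 1 s reads; 15 concentrations, triplicate.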
The nature of assay [6]: p53 small molecule agonists, cell-based qHTS assay with human liver microsomes (AID 1963577). The essentials:
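Fluorescence of the beta-lactamase reporter in p53RE-bla cells, detected with LiveBLAzer substrate (2 h, room temperature, dark), served as the read-out after 16 h compound exposure at 37 C with human liver microsomes and NADPH, each 0.5 mg/mL final.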

A short description of assay [7]: p53 small molecule agonists, cell-based qHTS assay with rat liver microsomes (AID 1963578). The essentials:
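Cells carrying a p53 response element–beta-lactamase reporter were plated and rested 5 h, then dosed with compound in DMSO plus rat liver microsomes and NADPH, each at 0.5 mg/mL final. After 16 h at 37 C, LiveBLAzer substrate was added for 2 h.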

Assay [8] can be described thus: p53 small molecule agonists, cell-based qHTS assay with human liver microsomes: qHTS cell viability counter screen (AID 1963579). Note: nearly all actives have a fitted effect of over 45% in size. A digest of the protocol:
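Cytotoxicity counter screen: p53RE-bla, 4,000 cells/well; 5 h settle, 37 C/5% CO2; cpd + HLM 0.5 mg/mL + NADPH 0.5 mg/mL (final); 16 h, 37 C; CellTiter-Glo, 30 min RT, luminescence.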

Assay [9] in a line: p53 small molecule agonists, cell-based qHTS assay with rat liver microsomes: qHTS cell viability counter screen (AID 1963580). Note: nearly all actives have a fitted effect of over 45% in size. A digest of the protocol:
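Cytotoxicity counter screen: intracellular ATP measured by CellTiter-Glo luminescence in the same wells as the beta-lactamase reporter read, on HCT-116 p53RE-bla cells exposed 16 h at 37 C to compounds with rat liver microsomes and NADPH, each 0.5 mg/mL final.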

Assay [10] is described as follows: p53 small molecule agonists, cell-based qHTS assay: qHTS cell viability counter screen (AID 1963581). Note: nearly all actives have a fitted effect of over 45% in size. A digest of the protocol:
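Cytotoxicity read-out: ATP-based luminescence (CellTiter-Glo, 30 min RT) measured in the same wells as the p53 reporter assay, HCT-116 p53RE-bla cells, 16 h compound exposure at 37 C.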

Assay [11] is described as follows: p53 small molecule agonists, cell-based qHTS assay (AID 1963582; active = well fitted activation curve with a large enough effect in the signal ratio in the repeat runs, not every such curve was filed as active; the % refers to the signal ratio). The essentials:
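Fluorescence intensity read-out of a beta-lactamase reporter under a p53 response element. Cells were exposed to DMSO-dissolved compounds for 16 h at 37 C, then developed with FRET substrate for 2 h at RT.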

Assay [12] has as its target 5-hydroxytryptamine receptor 2A (Homo sapiens) (UniProt P28223). As to the kind of experiment: 5-hydroxytryptamine receptor 2A (HTR2A) small molecule antagonists, cell-based qHTS assay (AID 1963586). Note: nearly all actives have a fitted effect of over 45% in size. A digest of the protocol: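 CHO cells stably expressing human HTR2A were plated for 18 h at 37 C, then loaded with calcium dye for 1 h. Compounds were preincubated 5 min at room temperature before DOI (4 nM solution) was added. Kinetic fluorescence was read for 3 min.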

Assay [13] has the same target. As to the kind of experiment: 5-hydroxytryptamine receptor 2A (HTR2A) small molecule agonists, cell-based qHTS assay (AID 1963587). Note: nearly all actives have a fitted effect of over 30% in size. Note: potency is the fitted concentration of half-maximal effect. A digest of the protocol:
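CHO cells stably expressing human HTR2A, plated 18 h, loaded with calcium dye 1 h at 37 C. Agonist mode: compounds added and intracellular calcium fluorescence recorded kinetically for 2 min at 1 sec intervals.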

Assay [14] concerns the target Muscarinic acetylcholine receptor M1 (Homo sapiens) (UniProt P11229). Nature of the assay: Cholinergic receptor muscarinic 1 (CHRM1) small molecule antagonists, cell-based qHTS assay (AID 1963588). Note: nearly all actives have a fitted effect of over 40% in size. Note: potency is the fitted concentration of half-maximal effect. A digest of the protocol: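 Compounds were tested at 15 concentrations in three independent runs. Dye-loaded CHRM1-CHO cells were exposed 5 min at room temperature before stimulation by acetylcholine added at 50nM. Intracellular calcium was read kinetically on FDSS for 3 min.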

Assay [15] has the same target. As to the kind of experiment: Cholinergic receptor muscarinic 1 (CHRM1) small molecule agonists, cell-based qHTS assay (AID 1963589). Note: nearly all actives have a fitted effect of over 35% in size. The essentials:
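Calcium flux read-out: kinetic fluorescence at 1 sec intervals after pin-tool compound addition to dye-loaded CHRM1-CHO cells (human M1). Agonist mode; 15 concentrations tested in triplicate independent runs.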

The nature of assay [16]: cAMP Responsive Elements (CRE) small molecule agonists, cell-based qHTS assay (AID 1963590). A digest of the protocol:
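Beta-lactamase reporter readout: LiveBLAzer B/G FRET substrate, 2 h at room temperature, added after 3 h compound treatment of CRE-bla HEK 293T cells at 37 C/5% CO2.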

Assay [17] is described as follows: cAMP Responsive Elements (CRE) small molecule antagonists, cell-based qHTS assay (AID 1963591; active = well fitted inhibition curve with a large enough effect in the signal ratio in the repeat runs, not every such curve was filed as active; the % refers to the signal ratio). A digest of the protocol: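 HEK293T CRE-bla; 18 h preincubation; compound pin-transfer; NKH477 0.25 uM final, 3 h, 37 C; LiveBLAzer FRET substrate 2 h RT.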
The target in assay [18] is Beta-2 adrenergic receptor (Homo sapiens) (UniProt P07550). As to the kind of experiment: Adrenergic beta2 receptor (ADRB2) small molecule antagonists, cell-based qHTS assay (AID 1963592). Note: series mostly up to about 92 µM; nearly all actives have a fitted effect of over 50% in size. The essentials: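 Assay format: CHO-ADRB2 cells, 18-20hr seeding at 37C/5% CO2, then compound plus 1nM isoproterenol agonist mix for 0.5hr RT. Homogeneous time-resolved fluorescence cAMP detection after 1hr, expressed as 665/615 nm ratio.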

Assay [19] concerns the target D(2) dopamine receptor (Homo sapiens) (UniProt P14416). Nature of the assay: Dopamine D2 receptor (DRD2) small molecule antagonists, cell-based qHTS assay (AID 1963595; active = well fitted inhibition curve with a large enough effect in the signal ratio in the repeat runs, with a control signal flat; the % refers to the signal ratio). A digest of the protocol:
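HEK293 cells stably expressing DRD2 were preincubated with 0.1 mM Ro20-1724, then with compound for 10 min at room temperature. Cells were stimulated with 200 nM NKH477 plus 12 nM quinpirole for 30 min, and cAMP was read by HTRF.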

Assay [20] shares this target. Nature of the assay: Dopamine D2 receptor (DRD2) small molecule agonists, cell-based qHTS assay (AID 1963594). Note: nearly all actives have a fitted effect of over 35% in size. The essentials:
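HEK293 cells stably expressing human DRD2, pre-treated with PDE inhibitor Ro20-1724 (0.1 mM final) and compound 10 min at room temperature, then stimulated with NKH477 (200nM […]) for 30 min. cAMP read by HTRF (665/620 nm).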

SMILES strings stand for the structures. A number with no mark means an inactive call. Results filed as inconclusive are left out. The source made the active and inactive calls. Unless noted, calls come from the whole dose curve.

Sequence of 5-hydroxytryptamine receptor 2A (Homo sapiens) (P28223 whole entry, looked up): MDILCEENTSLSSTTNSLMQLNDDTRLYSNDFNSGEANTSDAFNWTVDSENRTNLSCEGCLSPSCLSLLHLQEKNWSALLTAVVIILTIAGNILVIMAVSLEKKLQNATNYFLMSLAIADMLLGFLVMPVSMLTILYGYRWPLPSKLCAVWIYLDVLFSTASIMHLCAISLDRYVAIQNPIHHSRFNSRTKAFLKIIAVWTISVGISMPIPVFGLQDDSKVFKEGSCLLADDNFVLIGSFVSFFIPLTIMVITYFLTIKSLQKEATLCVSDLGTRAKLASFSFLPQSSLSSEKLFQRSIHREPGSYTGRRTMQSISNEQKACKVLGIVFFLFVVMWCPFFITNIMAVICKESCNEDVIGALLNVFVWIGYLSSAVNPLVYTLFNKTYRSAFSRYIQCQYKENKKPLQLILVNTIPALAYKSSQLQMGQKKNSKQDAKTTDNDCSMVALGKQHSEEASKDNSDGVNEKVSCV
Sequence of KiSS-1 receptor (Homo sapiens) (Q969F8 whole entry, looked up): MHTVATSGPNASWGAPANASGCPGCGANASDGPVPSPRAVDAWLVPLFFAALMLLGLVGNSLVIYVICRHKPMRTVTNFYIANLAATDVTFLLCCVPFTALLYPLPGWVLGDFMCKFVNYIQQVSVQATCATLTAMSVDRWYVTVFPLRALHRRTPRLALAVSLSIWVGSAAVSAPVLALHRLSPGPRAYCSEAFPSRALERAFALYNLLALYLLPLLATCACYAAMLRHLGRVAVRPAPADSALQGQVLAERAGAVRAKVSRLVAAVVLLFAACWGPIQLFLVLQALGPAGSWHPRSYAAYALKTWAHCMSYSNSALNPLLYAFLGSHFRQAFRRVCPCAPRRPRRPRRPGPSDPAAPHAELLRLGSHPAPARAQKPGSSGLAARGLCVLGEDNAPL
Sequence of Beta-2 adrenergic receptor (Homo sapiens) (P07550 whole entry, looked up): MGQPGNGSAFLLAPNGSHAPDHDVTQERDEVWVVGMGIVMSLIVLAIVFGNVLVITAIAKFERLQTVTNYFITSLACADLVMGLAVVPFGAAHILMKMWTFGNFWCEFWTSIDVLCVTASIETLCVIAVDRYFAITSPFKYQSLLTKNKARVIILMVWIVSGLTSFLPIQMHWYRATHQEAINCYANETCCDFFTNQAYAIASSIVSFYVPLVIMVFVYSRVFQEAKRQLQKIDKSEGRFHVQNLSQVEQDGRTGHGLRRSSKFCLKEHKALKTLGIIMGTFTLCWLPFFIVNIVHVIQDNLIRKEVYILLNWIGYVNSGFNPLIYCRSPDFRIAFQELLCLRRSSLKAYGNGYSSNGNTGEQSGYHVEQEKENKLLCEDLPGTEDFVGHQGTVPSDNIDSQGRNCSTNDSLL
Sequence of Gonadotropin-releasing hormone receptor (Homo sapiens) (P30968 whole entry, looked up): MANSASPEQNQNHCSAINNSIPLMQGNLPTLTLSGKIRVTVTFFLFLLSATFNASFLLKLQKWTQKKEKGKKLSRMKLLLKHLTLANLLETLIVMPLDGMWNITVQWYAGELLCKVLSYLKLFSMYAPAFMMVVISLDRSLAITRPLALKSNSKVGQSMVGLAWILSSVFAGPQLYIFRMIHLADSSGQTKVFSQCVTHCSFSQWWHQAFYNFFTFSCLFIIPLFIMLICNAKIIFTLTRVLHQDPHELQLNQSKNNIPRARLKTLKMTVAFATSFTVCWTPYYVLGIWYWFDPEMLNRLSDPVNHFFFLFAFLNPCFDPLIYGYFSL
Sequence of D(2) dopamine receptor (Homo sapiens) (P14416 whole entry, looked up): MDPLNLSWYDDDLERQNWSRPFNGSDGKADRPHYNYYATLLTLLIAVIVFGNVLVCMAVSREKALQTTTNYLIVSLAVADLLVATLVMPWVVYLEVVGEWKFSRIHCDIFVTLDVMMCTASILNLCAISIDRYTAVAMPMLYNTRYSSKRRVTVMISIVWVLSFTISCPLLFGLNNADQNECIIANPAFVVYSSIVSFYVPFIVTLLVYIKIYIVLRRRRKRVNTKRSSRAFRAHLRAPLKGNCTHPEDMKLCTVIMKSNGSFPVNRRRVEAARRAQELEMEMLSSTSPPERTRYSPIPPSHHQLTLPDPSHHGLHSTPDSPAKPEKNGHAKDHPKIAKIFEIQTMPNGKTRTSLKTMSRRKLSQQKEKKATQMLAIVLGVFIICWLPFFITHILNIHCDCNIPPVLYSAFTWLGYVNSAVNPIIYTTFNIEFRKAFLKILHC
Sequence of Muscarinic acetylcholine receptor M1 (Homo sapiens) (P11229 whole entry, looked up): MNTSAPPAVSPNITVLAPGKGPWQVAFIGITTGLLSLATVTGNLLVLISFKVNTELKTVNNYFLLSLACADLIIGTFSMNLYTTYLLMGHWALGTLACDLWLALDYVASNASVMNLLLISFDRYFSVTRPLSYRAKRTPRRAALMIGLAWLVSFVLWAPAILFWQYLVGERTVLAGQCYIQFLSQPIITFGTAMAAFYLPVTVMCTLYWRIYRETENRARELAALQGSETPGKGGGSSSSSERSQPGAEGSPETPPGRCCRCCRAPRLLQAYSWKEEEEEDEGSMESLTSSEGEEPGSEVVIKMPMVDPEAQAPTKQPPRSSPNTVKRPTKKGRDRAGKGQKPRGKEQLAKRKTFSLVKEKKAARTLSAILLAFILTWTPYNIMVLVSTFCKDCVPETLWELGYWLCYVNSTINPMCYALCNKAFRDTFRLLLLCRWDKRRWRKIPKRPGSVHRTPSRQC

With `N[C@H]1C(O)O[C@H](CO)[C@@H](O)[C@@H]1O` (stereo not given in full), the Potency result in assay [1], in assay [2], in assay [3], in assay [4], in [5] and in assay [6] was “inactive” in each case. Besides, the Potency result in [7], in [8], in assay [9], in [10], in assay [11] and in assay [12] was “inactive” each time. Besides, the Potency entry in assay [13], in assay [14], in assay [15], in [16], in assay [17] and in assay [18] was “inactive” each time. Moreover, in assay [19], the Potency entry was “inactive”.
In the case of `C[C@H]1C[C@H](O)c2ccsc2S1(=O)=O`, the Potency result in assay [1], in assay [2], in assay [3], in assay [4], in assay [5] and in [6] was “inactive” each time. The Potency result in assay [7], in assay [8], in [9], in assay [10], in assay [11] and in assay [12] was “inactive” each time. The Potency result in [13], in assay [14], in assay [15], in assay [16], in assay [17] and in assay [18] was “inactive” in each case. The Potency entry in assay [20] and in [19] was “inactive” in each case.
`COC(=O)CC(C(C)=O)C(=O)OC` (stereo not given): the Potency result in assay [1], in assay [2], in assay [3], in [4], in [5] and in assay [6] was “inactive” each time. The Potency result in [7], in [8], in assay [9], in assay [10], in assay [11] and in assay [12] was “inactive” each time. Besides, the Potency result in [13], in assay [14], in assay [15], in [16], in assay [17] and in [18] was “inactive” in each case. For the same compound, the Potency entry in [19] is “inactive”.
Consider `O=C1C(O)=C(O)C(=O)C(O)=C1O`, for which the Potency result in assay [1], in assay [2], in [3], in assay [4], in assay [5] and in assay [6] was “inactive” throughout. Also, the Potency entry in assay [7], in assay [8], in assay [9], in assay [10], in assay [11] and in assay [12] was “inactive” throughout. Moreover, the Potency result in assay [14], in assay [15], in assay [16], in assay [17], in assay [18] and in assay [20] was “inactive” throughout. The Potency result in [19] was “inactive”. In addition, in assay [13], the Potency is 47.7 nM (active).
As for `CN(CC1(C)CCCO1)S(=O)(=O)c1ccc(Cl)c(S(N)(=O)=O)c1` (stereo not given), the Potency result in assay [1], in assay [2], in assay [3], in [4], in assay [5] and in assay [6] was “inactive” each time. In addition, the Potency result in assay [7], in assay [8], in assay [9], in assay [10], in [11] and in [12] was “inactive” throughout. The Potency result in [13], in [14], in [15], in [16], in [17] and in assay [18] was “inactive” in each case. For the same compound, the Potency entry in [20] is “inactive”.
For `COC(=O)c1ccccc1C(=O)c1ccc(OCCN2CCCCC2)cc1`, the Potency entry in assay [1], in assay [2], in assay [3], in assay [4], in [5] and in assay [6] was “inactive” each time. In addition, the Potency result in assay [7], in assay [8], in assay [9], in [10], in assay [11] and in assay [12] was “inactive” throughout. Besides, the Potency entry in assay [13], in assay [15], in [16], in assay [17], in assay [18] and in [20] was “inactive” each time. In addition, in assay [14], the Potency was 36.5 nM (active).
Regarding `OCC(O)CN1CCN(c2ccccc2)CC1` (stereo not given), the Potency result in [1], in [2], in [3], in [4], in assay [5] and in assay [6] was “inactive” throughout. Moreover, the Potency result in [7], in [8], in assay [9], in [10], in [11] and in assay [12] was “inactive” throughout. For the same compound, the Potency entry in [13], in assay [14], in [15], in assay [16], in [17] and in [18] was “inactive” throughout. Further, the Potency result in assay [19] was “inactive”.

The values are drawn from PubChem BioAssay (Tox21).
